In the supplement of paper PMC10849652:
Targets with a hit are over-represented here; the source holds about 8,800 in all. About 0.5% of all pairs of compound and target were hits.

Key:
Assay in all cases: log2 fold change, soluble protein after heating vs DMSO (PISA); higher = thermal stabilisation; K562 lysate, 10 uM; active = over 0.2 and 3.5 SD of the protein, either way, in both replicates (recomputed)
erlotinib = compound: C#Cc1cccc(Nc2ncnc3cc(OCCOC)c(OCCOC)cc23)c1 [erlotinib]
In short: (§1)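 K562 pellets were dounce-homogenised in PBS pH 7.4 containing 1 mM MgCl2, and the crude extract, at 1 mg/mL protein, was exposed to 10 μM compound for 30 min. Aliquots were heated for 3 min across 48°C-58°C, pooled, brought to 0.5% NP-40 at 4°C and spun at 21,000xg for 90 min, with the supernatant taken as soluble protein. TMTpro 16plex LC-MS/MS with equalised channel sums quantified that protein. Values are log-two fold changes in thermal stability relative to solvent controls, taken from duplicates.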

[1] = compound: C/C(=N\NC(=O)C1=CC(=CC=C1)S(=O)(=O)N2CCOCC2)/C3=C(C=CC(=C3)Cl)O
In short: as §1

[2] = compound: C1=CC(=CC=C1C2=NC3=C(N2)C=C(C=C3)C(=O)N)OC4=CC=C(C=C4)Cl
In short: as §1

[3] = compound: C1=CC2=C(C=CC(=C2)/C=C\3/C(=O)NC(=NCC4=CC=CS4)S3)N=C1
In short: as §1

[4] = compound: C1=CC2=NC=CN=C2C=C1/C=C/3\C(=O)NC(=O)S3
In short: as §1

[5] = compound: C1=CC=C(C=C1)C2=NC(=C(N2)C3=CC=NC=C3)C4=CC(=C(C=C4)Cl)O
In short: as §1

[6] = compound: C1=CC=C2C(=C1)C3=NNC4=CC=CC(=C43)C2=O
In short: as §1

[7] = compound: C1CCN(C1)C(=O)NC2=CC=CC(=C2)NC3=NC=C(C(=N3)NCCC4=CN=CN4)Br
In short: as §1

[8] = compound: C1CN(CCC1(CC2=CC=C(C=C2)Cl)N)C3=NC=NC4=C3C=CN4
In short: as §1

IRAK-1-4 Inhibitor I = compound: C1COCCN1CCN2C3=CC=CC=C3N=C2NC(=O)C4=CC(=CC=C4)[N+](=O)[O-] [IRAK-1-4 Inhibitor I]
In short: as §1

Measured: log2 fold change

APOB (UniProt P04114)
inactive: erlotinib -0.028 | [1] -0.001 | [2] -0.032 | [3] -0.029 | [4] -0.021 | [5] 0 | [6] -0.055 | [7] -0.067 | [8] 0.015 | IRAK-1-4 Inhibitor I 0.097

AP4B1 (UniProt Q9Y6B7)
inactive: erlotinib 0.021 | [1] -0.038 | [2] 0.016 | [3] 0.096 | [4] 0.038 | [5] 0.019 | [6] -0.022 | [7] -0.018 | [8] 0.188 | IRAK-1-4 Inhibitor I 0.013

AK4 (UniProt P27144)
inactive: erlotinib -0.024 | [1] 0.024 | [2] -0.024 | [3] -0.01 | [4] -0.01 | [5] 0.015 | [6] 0.015 | [7] 0.036 | [8] 0.02 | IRAK-1-4 Inhibitor I -0.002

ABCF3 (UniProt Q9NUQ8)
inactive: erlotinib 0.005 | [1] 0.013 | [2] -0.049 | [3] 0.011 | [4] 0.009 | [5] -0.011 | [6] -0.065 | [7] 0.022 | [8] -0.033 | IRAK-1-4 Inhibitor I -0.037

ACIN1 (UniProt E7EQT4)
inactive: erlotinib 0.001 | [1] -0.16 | [2] 0 | [3] 0.05 | [4] -0.027 | [5] -0.057 | [6] -0.009 | [7] 0.008 | [8] -0.027 | IRAK-1-4 Inhibitor I 0.012

ACBD6 (UniProt Q9BR61)
inactive: erlotinib 0.013 | [1] -0.059 | [2] 0.029 | [3] 0.024 | [4] -0.032 | [5] -0.014 | [6] -0.075 | [7] -0.044 | [8] -0.01 | IRAK-1-4 Inhibitor I 0.019

ARMC6 (UniProt Q6NXE6)
inactive: erlotinib 0.012 | [1] -0.026 | [2] -0.093 | [3] 0.022 | [4] 0.04 | [5] 0.006 | [6] -0.027 | [7] 0.021 | [8] -0.031 | IRAK-1-4 Inhibitor I -0.005

ABCA3 (UniProt Q99758)
inactive: erlotinib -0.022 | [1] -0.028 | [2] -0.033 | [3] 0.036 | [4] -0.096 | [5] 0.037 | [6] 0.211 | [7] -0.118 | [8] 0 | IRAK-1-4 Inhibitor I 0.114

ANKRD52 (UniProt Q8NB46)
inactive: erlotinib 0.056 | [1] -0.288 | [2] 0.026 | [3] -0.011 | [4] 0.021 | [5] 0.013 | [6] -0.092 | [7] 0.008 | [8] 0.072 | IRAK-1-4 Inhibitor I 0.051

ABL1 isoform 2 (UniProt P00519)
inactive: erlotinib 0.026 | [1] -0.005 | [2] -0.013 | [3] 0.026 | [4] -0.027 | [5] 0.033 | [6] -0.022 | [7] -0.035 | [8] 0.015 | IRAK-1-4 Inhibitor I -0.01

ACADS (UniProt P16219)
inactive: erlotinib -0.013 | [1] 0.021 | [2] -0.013 | [3] 0.062 | [4] -0.012 | [5] 0.001 | [6] -0.046 | [7] 0.01 | [8] 0.027 | IRAK-1-4 Inhibitor I 0.017

ALDH1B1 (UniProt P30837)
active: [6] 0.262
inactive: erlotinib -0.064 | [1] 0.027 | [2] -0.035 | [3] -0.004 | [4] 0.031 | [5] 0.009 | [7] -0.025 | [8] 0.048 | IRAK-1-4 Inhibitor I 0.038

ABL2 (UniProt P42684)
inactive: erlotinib -0.046 | [1] 0.068 | [2] 0.053 | [3] -0.014 | [4] -0.013 | [5] 0.045 | [6] -0.003 | [7] -0.065 | [8] -0.141 | IRAK-1-4 Inhibitor I -0.068

ALG13 (UniProt Q9NP73)
Chain of UniProt Q9NP73 (Q9NP73 whole entry, looked up): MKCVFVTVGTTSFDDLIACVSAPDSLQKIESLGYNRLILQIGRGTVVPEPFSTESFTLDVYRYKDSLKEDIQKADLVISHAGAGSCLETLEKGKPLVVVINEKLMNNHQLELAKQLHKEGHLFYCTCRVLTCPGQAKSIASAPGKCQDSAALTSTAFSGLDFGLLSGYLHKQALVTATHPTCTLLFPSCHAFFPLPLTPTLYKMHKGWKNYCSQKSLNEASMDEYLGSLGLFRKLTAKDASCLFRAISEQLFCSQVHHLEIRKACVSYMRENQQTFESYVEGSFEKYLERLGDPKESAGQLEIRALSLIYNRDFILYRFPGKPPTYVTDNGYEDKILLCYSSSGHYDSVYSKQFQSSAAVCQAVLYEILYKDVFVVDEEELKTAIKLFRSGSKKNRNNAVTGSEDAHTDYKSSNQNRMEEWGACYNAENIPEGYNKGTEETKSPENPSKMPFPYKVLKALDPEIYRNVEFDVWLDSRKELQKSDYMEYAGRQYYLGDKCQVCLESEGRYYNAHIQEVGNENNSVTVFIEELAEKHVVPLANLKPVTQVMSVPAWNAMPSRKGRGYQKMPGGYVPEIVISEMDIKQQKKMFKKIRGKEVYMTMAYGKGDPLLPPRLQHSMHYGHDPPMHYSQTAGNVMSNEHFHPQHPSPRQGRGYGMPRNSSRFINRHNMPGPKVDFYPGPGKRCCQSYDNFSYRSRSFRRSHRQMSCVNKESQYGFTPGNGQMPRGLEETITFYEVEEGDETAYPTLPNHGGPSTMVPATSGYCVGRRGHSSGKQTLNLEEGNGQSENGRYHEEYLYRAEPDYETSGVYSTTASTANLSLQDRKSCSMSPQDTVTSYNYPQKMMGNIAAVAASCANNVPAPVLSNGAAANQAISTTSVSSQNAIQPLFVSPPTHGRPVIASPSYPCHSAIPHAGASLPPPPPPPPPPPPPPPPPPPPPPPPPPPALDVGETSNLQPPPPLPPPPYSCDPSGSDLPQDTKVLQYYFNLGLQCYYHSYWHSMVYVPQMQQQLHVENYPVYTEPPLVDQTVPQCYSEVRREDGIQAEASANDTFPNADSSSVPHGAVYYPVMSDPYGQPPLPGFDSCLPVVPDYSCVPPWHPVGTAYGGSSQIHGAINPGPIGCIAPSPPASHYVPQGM
inactive: erlotinib 0.022 | [1] -0.014 | [2] 0.049 | [3] -0.008 | [4] -0.048 | [5] 0.047 | [6] -0.032 | [7] -0.01 | [8] 0.083 | IRAK-1-4 Inhibitor I -0.02

ABCF2 isoform 2 (UniProt Q9UG63)
Chain of UniProt Q9UG63 (Q9UG63 whole entry, looked up): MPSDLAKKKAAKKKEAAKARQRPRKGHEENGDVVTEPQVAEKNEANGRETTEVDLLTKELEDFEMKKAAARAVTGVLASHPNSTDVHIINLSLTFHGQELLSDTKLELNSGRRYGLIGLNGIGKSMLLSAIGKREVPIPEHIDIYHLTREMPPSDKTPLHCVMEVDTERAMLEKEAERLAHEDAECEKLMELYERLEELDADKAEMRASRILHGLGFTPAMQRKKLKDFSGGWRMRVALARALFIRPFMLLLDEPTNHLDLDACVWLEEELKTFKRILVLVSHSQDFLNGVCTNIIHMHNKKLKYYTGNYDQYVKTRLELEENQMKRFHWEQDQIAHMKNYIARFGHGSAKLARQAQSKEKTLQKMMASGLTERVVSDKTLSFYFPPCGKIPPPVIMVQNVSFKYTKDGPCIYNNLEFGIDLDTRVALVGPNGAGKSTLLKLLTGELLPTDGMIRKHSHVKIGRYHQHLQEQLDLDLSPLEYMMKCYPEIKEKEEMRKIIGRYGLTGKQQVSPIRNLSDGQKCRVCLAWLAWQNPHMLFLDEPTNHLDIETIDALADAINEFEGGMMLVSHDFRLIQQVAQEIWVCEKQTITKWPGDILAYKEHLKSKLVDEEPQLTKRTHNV
inactive: erlotinib 0.046 | [1] -0.029 | [2] -0.049 | [3] -0.025 | [4] 0.01 | [5] 0.018 | [6] -0.042 | [7] 0.049 | [8] 0.016 | IRAK-1-4 Inhibitor I -0.047

AIP (UniProt O00170)
Chain of UniProt O00170 (O00170 whole entry, looked up): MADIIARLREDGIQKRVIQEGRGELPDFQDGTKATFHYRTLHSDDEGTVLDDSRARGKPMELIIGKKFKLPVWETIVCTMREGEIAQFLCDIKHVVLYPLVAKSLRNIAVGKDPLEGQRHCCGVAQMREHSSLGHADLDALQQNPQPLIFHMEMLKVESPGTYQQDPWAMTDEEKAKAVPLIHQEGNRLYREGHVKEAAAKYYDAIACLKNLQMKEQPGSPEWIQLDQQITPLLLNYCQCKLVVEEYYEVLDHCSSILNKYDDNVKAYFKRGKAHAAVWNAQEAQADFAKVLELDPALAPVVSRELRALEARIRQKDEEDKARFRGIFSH
inactive: erlotinib -0.006 | [1] -0.032 | [2] -0.015 | [3] -0.004 | [4] -0.012 | [5] 0.018 | [6] 0.026 | [7] -0.002 | [8] 0.016 | IRAK-1-4 Inhibitor I -0.012

ALDH18A1 (UniProt P54886)
Chain of UniProt P54886 (P54886 whole entry, looked up): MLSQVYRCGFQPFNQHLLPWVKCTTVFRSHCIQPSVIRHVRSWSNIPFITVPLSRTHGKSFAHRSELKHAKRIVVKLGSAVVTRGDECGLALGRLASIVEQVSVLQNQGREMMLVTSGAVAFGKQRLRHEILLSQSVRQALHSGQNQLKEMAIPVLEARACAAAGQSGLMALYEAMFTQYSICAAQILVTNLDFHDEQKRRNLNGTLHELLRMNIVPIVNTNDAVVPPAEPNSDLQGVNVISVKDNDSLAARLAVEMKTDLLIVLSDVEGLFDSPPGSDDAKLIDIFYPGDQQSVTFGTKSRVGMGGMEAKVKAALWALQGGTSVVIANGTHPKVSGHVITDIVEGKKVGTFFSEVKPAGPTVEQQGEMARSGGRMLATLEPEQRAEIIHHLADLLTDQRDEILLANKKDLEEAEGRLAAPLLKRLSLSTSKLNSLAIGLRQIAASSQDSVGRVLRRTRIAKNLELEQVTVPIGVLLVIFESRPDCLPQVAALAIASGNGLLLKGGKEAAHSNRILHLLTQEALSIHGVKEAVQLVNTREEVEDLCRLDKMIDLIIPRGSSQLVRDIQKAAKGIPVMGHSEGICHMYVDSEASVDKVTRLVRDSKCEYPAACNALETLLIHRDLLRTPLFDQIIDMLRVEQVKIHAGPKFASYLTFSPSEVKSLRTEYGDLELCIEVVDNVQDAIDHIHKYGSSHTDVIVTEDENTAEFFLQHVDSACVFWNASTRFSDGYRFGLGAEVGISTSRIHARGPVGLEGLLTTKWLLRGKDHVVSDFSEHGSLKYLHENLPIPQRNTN
inactive: erlotinib 0.029 | [1] -0.039 | [2] -0.017 | [3] 0.02 | [4] -0.015 | [5] -0.016 | [6] -0.025 | [7] -0.022 | [8] 0.001 | IRAK-1-4 Inhibitor I -0.006

AIMP2 (UniProt Q13155)
inactive: erlotinib 0.021 | [1] 0.062 | [2] -0.01 | [3] 0.006 | [4] 0.002 | [5] -0.016 | [6] -0.001 | [7] 0.014 | [8] -0.036 | IRAK-1-4 Inhibitor I 0.008

ACIN1 isoform 5 (UniProt Q9UKV3)
Chain of UniProt Q9UKV3 (Q9UKV3 whole entry, looked up): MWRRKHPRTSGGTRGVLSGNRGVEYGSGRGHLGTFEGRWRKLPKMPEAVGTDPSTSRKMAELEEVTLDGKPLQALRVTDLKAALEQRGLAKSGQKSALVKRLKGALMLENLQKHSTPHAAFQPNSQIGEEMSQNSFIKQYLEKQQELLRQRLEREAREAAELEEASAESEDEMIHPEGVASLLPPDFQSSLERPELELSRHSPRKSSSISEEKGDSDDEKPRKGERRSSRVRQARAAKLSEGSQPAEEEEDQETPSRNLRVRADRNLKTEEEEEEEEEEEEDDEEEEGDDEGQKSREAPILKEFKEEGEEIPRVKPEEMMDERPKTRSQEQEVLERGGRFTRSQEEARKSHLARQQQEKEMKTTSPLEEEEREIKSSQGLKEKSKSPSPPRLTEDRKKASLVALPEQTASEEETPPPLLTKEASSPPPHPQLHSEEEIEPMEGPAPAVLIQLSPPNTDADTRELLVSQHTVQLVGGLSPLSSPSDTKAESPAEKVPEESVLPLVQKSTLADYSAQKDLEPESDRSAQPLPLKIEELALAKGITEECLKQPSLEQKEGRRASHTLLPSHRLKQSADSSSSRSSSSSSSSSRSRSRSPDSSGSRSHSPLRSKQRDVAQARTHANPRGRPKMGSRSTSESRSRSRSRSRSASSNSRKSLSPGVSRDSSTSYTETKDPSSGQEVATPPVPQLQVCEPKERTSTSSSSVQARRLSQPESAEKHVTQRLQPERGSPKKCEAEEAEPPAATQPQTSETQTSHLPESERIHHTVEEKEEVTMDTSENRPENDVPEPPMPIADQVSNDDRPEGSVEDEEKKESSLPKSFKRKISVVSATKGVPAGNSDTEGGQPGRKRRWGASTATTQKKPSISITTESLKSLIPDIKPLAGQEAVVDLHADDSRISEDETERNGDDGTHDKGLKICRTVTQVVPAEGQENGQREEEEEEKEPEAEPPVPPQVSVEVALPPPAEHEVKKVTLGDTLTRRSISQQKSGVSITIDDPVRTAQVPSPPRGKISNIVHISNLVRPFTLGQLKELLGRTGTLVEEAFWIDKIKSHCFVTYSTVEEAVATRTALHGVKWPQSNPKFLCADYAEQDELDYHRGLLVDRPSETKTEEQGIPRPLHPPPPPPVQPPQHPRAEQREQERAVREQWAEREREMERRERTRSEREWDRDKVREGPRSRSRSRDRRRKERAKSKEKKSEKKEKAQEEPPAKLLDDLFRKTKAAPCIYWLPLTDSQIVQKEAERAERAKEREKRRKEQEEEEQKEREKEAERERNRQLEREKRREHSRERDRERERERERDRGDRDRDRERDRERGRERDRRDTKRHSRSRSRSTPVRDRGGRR
inactive: erlotinib -0.011 | [1] -0.025 | [2] -0.023 | [3] -0.028 | [4] -0.037 | [5] 0.001 | [6] -0.001 | [7] -0.006 | [8] -0.007 | IRAK-1-4 Inhibitor I -0.006

ALKBH7 (UniProt Q9BT30)
inactive: erlotinib -0.169 | [2] -0.02 | [5] 0 | [7] -0.033 | [8] 0.027 | IRAK-1-4 Inhibitor I -0.04

ANXA2 (UniProt H0YL33)
inactive: erlotinib -0.153 | [2] 0.088 | [4] -0.108 | [5] -0.027 | IRAK-1-4 Inhibitor I -0.031

AIMP2 isoform 2 (UniProt Q13155)
inactive: [4] 0.056 | [5] 0.061 | IRAK-1-4 Inhibitor I 0.006

ANAPC7 (UniProt Q9UJX3)
inactive: erlotinib -0.001 | [1] 0.006 | [2] 0.002 | [3] 0.024 | [4] -0.016 | [5] 0.003 | [6] 0.027 | [7] 0 | [8] -0.017 | IRAK-1-4 Inhibitor I 0.005

ALDH18A1 isoform 2 (UniProt P54886)
inactive: [1] -0.298 | [3] -0.142 | [5] 0.092 | [6] -0.05 | IRAK-1-4 Inhibitor I 0.046

AP3D1 isoform 2 (UniProt O14617)
inactive: erlotinib 0.029 | [1] -0.082 | [2] -0.15 | [3] -0.162 | [6] -0.026

ABRACL (UniProt Q9P1F3)
Chain of UniProt Q9P1F3 (Q9P1F3 whole entry, looked up): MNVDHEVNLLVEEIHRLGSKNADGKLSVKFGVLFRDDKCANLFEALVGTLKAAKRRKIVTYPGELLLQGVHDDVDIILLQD
inactive: erlotinib -0.013 | [2] 0.056 | [4] 0.103

ANKRD10 (UniProt Q9NXR5)
inactive: erlotinib 0.023 | [1] 0.045 | [2] -0.041 | [3] 0.009 | [4] 0.055 | [5] 0.012 | [6] -0.066 | IRAK-1-4 Inhibitor I -0.059

ABHD13 (UniProt Q7L211)
inactive: [1] 0.015 | [3] 0.021 | [4] 0.011 | [6] -0.071 | [7] 0.176 | [8] 0.04

ANP32E isoform 3 (UniProt Q9BTT0)
Chain of UniProt Q9BTT0 (Q9BTT0 whole entry, looked up): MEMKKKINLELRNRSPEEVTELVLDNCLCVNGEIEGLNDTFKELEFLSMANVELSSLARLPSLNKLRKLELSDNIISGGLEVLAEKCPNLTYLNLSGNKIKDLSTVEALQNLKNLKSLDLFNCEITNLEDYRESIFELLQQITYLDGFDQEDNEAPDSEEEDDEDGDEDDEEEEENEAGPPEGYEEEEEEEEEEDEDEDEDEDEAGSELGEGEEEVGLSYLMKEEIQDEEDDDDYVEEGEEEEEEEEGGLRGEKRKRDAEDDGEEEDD
inactive: [1] -0.079 | [3] -0.002 | [4] -0.011 | [6] 0.012 | [7] 0.075 | [8] -0.01

ARHGEF2 (UniProt V9GYF0)
inactive: [1] -0.056 | [3] -0.125 | [5] 0.012 | [6] 0.078 | [7] -0.009 | [8] -0.058 | IRAK-1-4 Inhibitor I 0.062

ARL13B (UniProt Q3SXY8)
inactive: erlotinib 0.043 | [1] 0.06 | [2] -0.195 | [3] -0.039 | [4] 0.118 | [5] -0.033 | [6] 0.094 | IRAK-1-4 Inhibitor I 0.038

AGL (UniProt P35573)
inactive: erlotinib 0.007 | [1] 0.002 | [2] 0.003 | [3] -0.021 | [4] -0.01 | [5] 0.008 | [6] -0.035 | [7] -0.017 | [8] -0.006 | IRAK-1-4 Inhibitor I 0.001

AMDHD2 (UniProt Q9Y303)
Chain of UniProt Q9Y303 (Q9Y303 whole entry, looked up): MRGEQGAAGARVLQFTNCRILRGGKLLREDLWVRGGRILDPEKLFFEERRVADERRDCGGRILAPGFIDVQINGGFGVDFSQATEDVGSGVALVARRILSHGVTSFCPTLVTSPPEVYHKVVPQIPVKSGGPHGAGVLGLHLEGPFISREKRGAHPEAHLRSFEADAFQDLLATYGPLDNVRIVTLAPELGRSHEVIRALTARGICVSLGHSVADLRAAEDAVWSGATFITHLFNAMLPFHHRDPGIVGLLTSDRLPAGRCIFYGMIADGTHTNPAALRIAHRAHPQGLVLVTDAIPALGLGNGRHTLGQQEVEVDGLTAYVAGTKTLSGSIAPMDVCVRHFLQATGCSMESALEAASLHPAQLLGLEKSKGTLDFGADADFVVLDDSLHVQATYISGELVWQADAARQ
active: [1] -0.527
inactive: [3] 0.212 | [6] -0.391
